Experimental data from PubChem BioAssay AID1508600 (Functional Genomics Laboratory (NCATS/FGL), 2020).
The campaign covered roughly 53,000 sequences. About 3,700 (7%) were called active.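 How the source made its calls: active means gene knockdowns whose robust z-score for IL-1 alpha signal is at least 2 or at most -2, so actives lie on both sides; inactive means the rest.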 The full list was thinned out, with actives kept by preference.

Experiment: Components of the Cytosolic LPS Sensing Pathway: Gene Identification via Genome-wide siRNA Screen;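 further: robust z of the log signal after scaling to non-targeting control siRNA wells of the plate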
Details: RAW264.7 macrophages, IL-1a HTRF, actives lie on both sides, screened at 100 nM (by protocol), cells primed 5 h with Pam3CSK4 first
In short: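 RAW264.7; siRNA 100 nM final, RNAiMAX, 48h 37 degrees C; Pam3CSK4 5 h; LipidA + TransIT-TKO 24 h; IL-1a HTRF; CellTiter-Glo viability; robust z vs negative-control median.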

z-score, active:
GGUCCUAUGGAUUAAUGCUTT against Ccn4 3.46
GGAAAUCUUCAUGAUCAGUTT against Fam24b -2.24
GGAUGCAGAUGUACAACUCTT against Slc25a28 2.17
CCGACACAAGAUGCUCAGUTT against Tmem9 -2.3
GGAUUUUGCACUAUAACAATT against Zmat3 3.83
CCGUACGAUGAUAAUACCATT against Clec4a3 2.29
GGUUAUCAUGAGGCCUUGGTT against Olfr1339 -2.38

z-score, inactive:
GGACUACAUAAGGAAGGUUTT against Ccdc130 1.64
GGUGUGUUACUGAUGAUUCTT against Olfr669 -0.37
GGAAAGUGUUUUCUCAUGATT against Klf9 -0.23
GGAACAAACCAAGUUCACATT against Kcnip2 -0.66
GGAUUCUGAGAAAUCAAGATT against Serpinb12 -0.376
GGGACCAGAUGAAGAAGGATT against Coq4 0.267
GGCUGUCAGUGUUUACAGGTT against Srd5a1 -0.247
CGUUAAUUGCCCUCAAAGATT against Spon1 1.03
GGAGCUGAUGACUUCAGGCTT against Mmp19 1.17
GCUUUCAGCUAUUGGACCCTT against Kl 0.0919
GGACGUGUUUGGGAUUGUUTT against Csad -0.765
GCAUAGUGACCAUGGAUAATT against Olfr807 0.95
GGAGGAACCUAAUUGAAUGTT against Cmbl 0.183
GCGGUCCAUCAUCAAACUCTT against Rpap2 -1.3
GGGUGUUGAUGUCAUUGUGTT against Dbn1 1.51
GCUAAACAUAAAAAUCGACTT against Garre1 -1.27
GGCUCGACUUGGAGAAAAGTT against Atg13 0.0439
CGUAGAGAUCAGUUCAAUGTT against Clock -1.36
GCUAAUAAUGGUCAAAGCCTT against Prrt3 -0.963
CCCUGUAUAUUGCAUUUCCTT against Pcdhb21 0.198
GCUAUGACCGGAGGUUCUATT against Morn5 0.555
GCAUCCUGGCUUAUCCAUUTT against Hmgb1 -0.393
GGGUUGUAUGGCUCAAAUATT against Olfr728 0.734
GCAGUGUAUUGGUAAUCAATT against Olfr630 1.44
UAUUUCUCCCUUGCUGGUATT against Gm5168 1.18
GGAAGUCAACCGAGUCUUCTT against Sp140 0.011
GGUUUAAGGUAGUUCAUGATT against Faf1 -0.0439
CGUUGGAUCUUGAUAAAACTT against Lpar2 0.179
GGGUGAAGUAGGUGAAAAATT against H2-M10.6 -0.361
GGAGAGUUACGACGUAUUCTT against Ckb 0.23
GGAGAAAGAAAGCAGUUUUTT against 2310067E19Rik 1.55
GCACAAGCGAAGAAGUUUGTT against Ube2i -0.0933
CUCCGACCAUACUGGAAGATT against Arpp21 -0.406
CCCUGGCUGAGUGCUUUGUTT against Olfr199 0.887
GGCCCGAAACAAGAAAUCCTT against Ikbke 0.957
CGAAGUCGUGGCAAUGAUUTT against Nfu1 1.39
GGGCAAGUACAAGCGUAACTT against Jph4 -1.5
CGCAUAUCUAGAAUGGUUATT against 2810021J22Rik 1.74
GGUCAUGCUGAUCAGCGACTT against Itfg2 -0.564
GCAUGCACUUAAGAUUCUATT against Lypd6b 0.595
GGGUUUCCACAGACAAUGUTT against V1rg10 -0.837
GGCUGACUUUCUGUCACAGTT against Olfr655 1.03
GCCUGUUCCGCCAUUCAUGTT against Flii -0.2
GCCUUAAUGAGGGUUAUGCTT against Fbp1 -1.11
GGACAAAGGGAUAAUGCUGTT against Aldoc 0.735
CGGUAAUCAUUGCUGUUCUTT against H2-K1 1.05
